Source: PubChem (National Center for Advancing Translational Sciences (NCATS))
Pf growth 96h: Primary qHTS for delayed death inhibitors of the malarial parasite plastid, 96 hour incubation; P. falciparum luciferase reporter growth, 96 h; Potency, µM (highest dose often 28.7 µM), most hits filed as inhibitors; 320,000 tested, 6.9% active; AID 504834, 2011
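Plates of compound plus infected erythrocytes (2% hematocrit, 0.05% parasitemia final) incubate 96 hours, 37 C, 5% CO2. Detection reagent added; reduced luminescence from the parasites' luciferase reporter flags inhibition.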
AMA1-RON2 inh: qHTS for Inhibitors of AMA1-RON; Towards Development of Antimalarial Drug Lead: Primary Screen | Plasmodium falciparum AMA1 (3D7) - RON2 peptide interaction | AlphaScreen AMA1-biotinylated RON2 peptide binding | Potency, µM (highest dose often 58.2 µM), usual class: inhibitors | 360,000 tested, 0.2% active; note: nearly all actives have a fitted effect of over 45% in size
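AMA1 (3D7) with his tag at 25 nM final met compounds first, then biotinylated RON2 peptide at 25 nM; detection used donor plus acceptor beads, 10 µg/mL apiece, read by AlphaScreen after 30 min at room temperature.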
NS1 inh: qHTS Assay for Inhibitors of Influenza NS1 Protein Function. AID 2326, 2010. Potency, µM (top dose mostly 46.1 µM). 270,000 tested, 0.4% active; calls by dose curve; note: actives are rising curves; nearly all actives have a fitted effect of over 50% in size
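S. cerevisiae expressing influenza A NS1, grown in glucose, washed, then diluted 1:100 into pH 6.0 -URA galactose medium with 23 nl compound. Growth recovery read as OD600; NS1-free strain serves as control.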
HCV inhibitor: qHTS Assay for Inhibitors of Hepatitis C Virus (HCV); Potency, µM (titrated, usually from 41.8 µM), usual class: inhibitors; 340,000 tested, 3.4% active; Huh7.5.1 HCVcc-Cre infection, luciferase reporter, 44 h
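HCVcc-Cre virus at an moi near 0.5 was added right after compound to cells cultured 4 h from seeding (1,000 cells/well). Luciferase activity was determined 44 h later, 15 min after substrate addition at RT.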
Pf growth 48h: Primary qHTS for delayed death inhibitors of the malarial parasite plastid, 48 hour incubation; P. falciparum luciferase growth in erythrocytes, 48 h; Potency, µM (titrated, usually from 28.7 µM), actives largely listed as inhibitors; 310,000 tested, 5.9% active
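Here the parasites carry a stable luciferase gene and grow inside erythrocytes in Albumax-based RPMI medium with compound for one erythrocytic cycle. Activity is scored as loss of luminescent signal.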
SARS PLpro yeast: qHTS of Yeast-based Assay for SARS-CoV PLP | Potency, µM (top dose mostly 32.9 µM), actives largely listed as activators | S. cerevisiae expressing SARS-CoV PLpro, growth rescue | 330,000 tested, 0.19% active | AID 485353, 2010; calls by dose curve; note: nearly all actives have a fitted effect of over 55% in size
Large screens that a line does not name were inactive. The list is not random: actives were taken first. Their share in the collection is about 12%. Unless noted, calls come from the whole dose curve; as a rule, active = well fitted curve in the direction sought with a large enough effect; inconclusive = small, poorly fitted or top-dose-only effect, or another doubt; inactive = no such curve, though single readings can be large; an effect the other way counts as inactive or inconclusive.

Cc1nnc2n(c1=O)C(CS(=O)(=O)c1ccc3ccccc3c1)CS2 (centres undefined)	none (no result: NS1 inh)
CCOC(=O)C1=C(C)NC2=C(C(=O)CC(c3cccs3)C2)C1c1cccs1 (centres undefined)	Pf growth 96h inconclusive, HCV inhibitor inconclusive, Pf growth 48h 4.1µM
O=C(Cn1cnc2ccccc2c1=O)N1CCN(c2ccccc2)CC1	none
Cc1cc(Nc2ccccc2Cl)c2ccccc2n1	HCV inhibitor inconclusive (no result: Pf growth 96h, NS1 inh, Pf growth 48h, SARS PLpro yeast)
Cc1cc(N2CCN(C3CCCCC3)CC2)nc2cccc(O)c12	Pf growth 96h inconclusive, HCV inhibitor inconclusive, Pf growth 48h 2.9µM
CC(=O)Nc1ccc(NC(=S)NC(=O)/C=C/c2ccc(Cl)cc2)cc1	none (no result: NS1 inh)
Cc1cccc(C)c1NC(=O)CSc1nc(C2CC2)nc2ccccc12	none
CCOC(=O)c1c(CN2CCOCC2)n(-c2ccccc2)c2cc(Br)c(O)cc12	Pf growth 96h 1.9µM, Pf growth 48h 1.7µM
O=C(O)CSc1c2c(nc3cc(C(=O)N4CCOCC4)ccc13)CCCC2	none
CC1CCCCN1CC(O)COCCC12CC3CC(CC(C3)C1)C2 (centres undefined)	Pf growth 96h 8.28µM, HCV inhibitor inconclusive, Pf growth 48h inconclusive (no result: NS1 inh)
COc1ccc(N2C(=O)C3C(c4ccc(C(=O)O)cc4)NC(Cc4ccccc4)(C(=O)O)C3C2=O)c([N+](=O)[O-])c1 (centres undefined)	Pf growth 96h 2.9µM
Cc1cccc(-n2c(=O)c3ccccc3n3c(=S)[nH]nc23)c1C	none
Cc1ccc(N(C(=O)CCC(=O)Nc2nccs2)C(C(=O)NC(C)(C)C)c2ccc(O)cc2)cc1 (centres undefined)	Pf growth 96h 8.3µM, Pf growth 48h inconclusive
Cc1ccc(CN2CC(C(=O)N(CC(C)C)c3c(N)n(Cc4ccccc4)c(=O)[nH]c3=O)CC2=O)cc1 (centres undefined)	none (no result: Pf growth 96h, NS1 inh, Pf growth 48h, SARS PLpro yeast)
O=C(O)c1ccc(C(=O)Nc2ccc(F)cc2)cc1	none (no result: NS1 inh)
CCCCNS(=O)(=O)c1ccc2nc(-c3cccs3)cc(C(=O)NCC(OC)OC)c2c1	Pf growth 96h inconclusive, Pf growth 48h inconclusive (no result: AMA1-RON2 inh)
CCC(C)N(NC(C)=O)c1nc(Cl)nc(NC(C)C)n1 (centres undefined)	Pf growth 96h inconclusive, Pf growth 48h 2.1µM
CC(C)(C)c1ccc(CNc2cc(N3CCOCC3)ccc2[N+](=O)[O-])cc1	AMA1-RON2 inh inconclusive, HCV inhibitor 10µM, Pf growth 48h 13µM
COc1ccc(OC)c(S(=O)(=O)Nc2cc3c4c(c2)C(C)C(=O)N4CCC3)c1 (centres undefined)	Pf growth 48h inconclusive (no result: NS1 inh)
CC(OC(=O)c1ccc(O)cc1)C(=O)Nc1nc(-c2ccccc2)cs1 (centres undefined)	Pf growth 96h inconclusive, HCV inhibitor inconclusive, Pf growth 48h 6.6µM (no result: NS1 inh)
N#CCC(=O)Nc1ccc(C(=O)N2CCN(S(=O)(=O)c3ccc4ccccc4c3)CC2)cc1	Pf growth 96h inconclusive, Pf growth 48h 15µM
COc1ccccc1NC(=O)c1cccs1	HCV inhibitor inconclusive (no result: Pf growth 96h)
Fc1ccc(-n2c(-c3cccs3)nc3nc4ccccc4nc32)cc1	Pf growth 96h inconclusive
COC(=O)C1CCN(Cc2cn(Cc3ccccc3)nc2-c2cc3ccccc3o2)CC1	HCV inhibitor inconclusive, Pf growth 48h 8.28µM
OC1CCN(Cc2cn(Cc3ccccc3)nc2-c2cc3ccccc3o2)CC1	HCV inhibitor inconclusive, Pf growth 48h 13.1µM
O=C(C1=C[C@H](c2ccc3c(c2)OCO3)C[C@H](OCCCCO)O1)N1CCN(Cc2ccc3c(c2)OCO3)CC1	Pf growth 96h inconclusive, Pf growth 48h inconclusive
COc1ccc(CN2CCN(c3ncnc4scc(-c5ccc(F)cc5)c34)CC2)cc1	Pf growth 96h 9.3µM, HCV inhibitor inconclusive, Pf growth 48h inconclusive
COc1ccc(C2(C)NC(=O)N(CC(=O)Nc3ccc(Br)cc3F)C2=O)cc1OC (centres undefined)	Pf growth 96h 3.7µM, HCV inhibitor inconclusive, Pf growth 48h inconclusive
CCn1c(COc2ccc(C)cc2)nnc1SCc1nc2ccccc2[nH]1	Pf growth 96h inconclusive, HCV inhibitor 14µM, Pf growth 48h inconclusive
CN(C)S(=O)(=O)c1ccc(C(=O)NCC[N+]2(C)CCCCCC2)o1	Pf growth 96h 9.3µM, Pf growth 48h inconclusive
COc1cc(NC(=O)c2ccco2)c(OC)cc1NC(=O)CCC(=O)Nc1cccc(C)c1C	Pf growth 96h 5.2µM, HCV inhibitor inconclusive
COc1ccc(-c2c(NC(=O)c3ccco3)oc3ccccc3c2=O)cc1OC	Pf growth 96h inconclusive
CCOc1ccccc1C1NC(=O)CCC1[N+](=O)[O-] (centres undefined)	none
CCOC(=O)Cn1c(=O)c2c(nc(Br)n2Cc2ccccc2Cl)n(C)c1=O	HCV inhibitor inconclusive, Pf growth 48h inconclusive
Cc1ccc(-c2nc3c(c(=O)[nH]c(=O)n3Cc3ccccc3)n2Cc2ccccc2)o1	Pf growth 96h inconclusive, HCV inhibitor inconclusive, Pf growth 48h 5.86µM (no result: NS1 inh)
Cc1ccc(CN2CCN(Cc3ccc(C)o3)[C@@H](C)C2)o1	none (no result: Pf growth 96h, AMA1-RON2 inh, HCV inhibitor, Pf growth 48h, SARS PLpro yeast)
Cc1ccccc1NC(=O)c1ccc(Nc2c([N+](=O)[O-])cc([N+](=O)[O-])c3ccccc23)cc1	Pf growth 96h inconclusive, AMA1-RON2 inh inconclusive, HCV inhibitor 14µM, Pf growth 48h inconclusive
Cc1ccc(NC(=O)c2ccco2)c(NC(=O)c2cccs2)c1	HCV inhibitor 11µM (no result: Pf growth 96h)
CCc1nnc(NC(=O)CSc2nc(-c3ccccc3)cc(-c3ccc(F)cc3)c2C#N)s1	HCV inhibitor inconclusive
Cc1cc(Nc2nc3ccccc3nc2Cl)n(-c2ccccc2C)n1	Pf growth 96h 1.5µM, Pf growth 48h 1.5µM
Cc1coc2c1C(=O)C(=O)c1c-2ccc2c1CCCC2(C)C	Pf growth 96h inconclusive, AMA1-RON2 inh inconclusive, HCV inhibitor inconclusive, Pf growth 48h inconclusive
C#Cc1ccc([C@@H]2C=C(C(=O)N3CCN(Cc4ccc5c(c4)OCO5)CC3)O[C@H](OCCCCO)C2)cc1	Pf growth 96h 12µM, Pf growth 48h inconclusive
CCCC(=O)N1N=C(c2ccccc2)CC1c1cn(C)c2ccccc12 (centres undefined)	Pf growth 96h inconclusive, Pf growth 48h inconclusive
CCN(CC(=O)NCc1cccs1)C(=O)c1cccc(Cl)c1	none (no result: Pf growth 96h, NS1 inh, Pf growth 48h)
O=C(Nc1ccc(F)cc1)c1nn(-c2ccccc2)c(=O)cc1Cl	HCV inhibitor 6.31µM
Cc1cc(/C=N/N2CCN(C)CC2)c(C)n1-c1ccc(Cl)cc1	Pf growth 96h inconclusive, HCV inhibitor inconclusive, Pf growth 48h 11.7µM
COc1ccccc1C(=O)NCc1ccccn1	none
CCOC(=O)c1nn(-c2ccc(Cl)cc2)c2nc(CC)c(C#N)c(=O)n12	Pf growth 96h inconclusive, Pf growth 48h inconclusive
Nc1ccc(O)c2c1C(=O)c1ccccc1C2=O	AMA1-RON2 inh 7.08µM, HCV inhibitor 5.01µM
